The values below come from PubChem BioAssay.

Calls of active or inactive are those of the source.

Assay [1] deals with Human papillomavirus type 1a protein E7 (residues 44-93). In words: small molecules binding HPV E7 44-93 – biochemical, small-molecule microarray, residues 44-93, 635 nm fluorescence, primary screen (AID 1108).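 Also: E7 fragment applied at 1 µg/mL in TBST for 1 h at 4 C; score combines spot fluorescence with its signal to noise ratio.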 The following applies: fluorescence 635 nm, higher = more signal.
Assay [2] in a line: hepatitis C replication reporter changes, two-sided – Huh7 cells, luciferase reporter, HCV replication inhibitor project, primary screen (AID 1109).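 Also: huh7 hepatoma cells harbouring a luciferase neomycin HCV replicon reporter; luciferase luminescence as measure of HCV replicon replication; test concentration not given here.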 The following applies: Huh7 HCV replicon luciferase reporter, 48 h; higher = more signal. A general note: A reporter such as luciferase makes a cellular process visible.
Assay [3] has as its target Left-right determination factor 2 (Homo sapiens) (UniProt O00292). Put plainly: small molecules binding LEFTY2 protein – biochemical, small-molecule microarray, 635 nm fluorescence scan, primary screen (AID 1110). The settings on record: higher = more signal.
The target in assay [4] is Calmodulin-1 (Homo sapiens) (UniProt P0DP23). Put plainly: small molecules binding calmodulin-1 with EGTA – biochemical, small-molecule microarray, Cy5-labelled CALM1, profiling panel (AID 1111).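 Also: labelled calmodulin applied in Tris saline Tween buffer holding calcium plus EGTA and DTT.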 The settings on record: Cy5-CALM1 binding fluorescence, higher = more signal.
Assay [5] has the same target. Put plainly: small molecules binding Ca-loaded calmodulin-1 – biochemical, small-molecule microarray, Cy5-labelled CALM1, plus calcium, artefact control for SMM control-protein annotation, profiling panel (AID 1112).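 Also: score merges spot fluorescence with signal to noise from triplicate slides.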 The settings on record: Cy5-CALM1 binding fluorescence, higher = more signal.
A short description of assay [6]: probe aWnt5a binding to arrayed compounds – biochemical, biotinylated probe, 635/667 nm fluorescence, primary screen (AID 1113).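 Also: score merges 667 nm fluorescence intensity with signal-to-noise per printed feature.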 The settings on record: small-molecule microarray, higher = more signal.
Assay [7] can be described thus: probe aShh binding to arrayed compounds – biochemical, biotinylated probe, 635/667 nm fluorescence, primary screen (AID 1114).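 Also: probe is biotin-labelled aShh protein from a stem cell growth factor screen; measures binding of labelled protein to compounds printed on the slide; score merges feature fluorescence at 667 nm with signal-to-noise.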 The following applies: small-molecule microarray, higher = more signal.
Assay [8] in a line: probe aNog binding to arrayed compounds – biochemical, biotinylated probe, 635/667 nm fluorescence, primary screen (AID 1115).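 Also: probe is biotinylated aNog protein used at 0.15 µg/mL for 1 h at 4 C; z-score combines 667 nm fluorescence of each spot with its signal to noise.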 The settings on record: small-molecule microarray, higher = more signal.
The target of assay [9] is Torsin-1A-interacting protein 1 (Homo sapiens) (UniProt Q5JTV8). Put plainly: compound microarray binding of lysate hLAP1 – cell lysate, small-molecule microarray, COS7 lysate, 635/667 nm fluorescence, primary screen (AID 1116). The settings on record: 635 nm fluorescence, higher = more signal.
Sequence of Torsin-1A-interacting protein 1 (Homo sapiens) (Q5JTV8 whole entry, looked up): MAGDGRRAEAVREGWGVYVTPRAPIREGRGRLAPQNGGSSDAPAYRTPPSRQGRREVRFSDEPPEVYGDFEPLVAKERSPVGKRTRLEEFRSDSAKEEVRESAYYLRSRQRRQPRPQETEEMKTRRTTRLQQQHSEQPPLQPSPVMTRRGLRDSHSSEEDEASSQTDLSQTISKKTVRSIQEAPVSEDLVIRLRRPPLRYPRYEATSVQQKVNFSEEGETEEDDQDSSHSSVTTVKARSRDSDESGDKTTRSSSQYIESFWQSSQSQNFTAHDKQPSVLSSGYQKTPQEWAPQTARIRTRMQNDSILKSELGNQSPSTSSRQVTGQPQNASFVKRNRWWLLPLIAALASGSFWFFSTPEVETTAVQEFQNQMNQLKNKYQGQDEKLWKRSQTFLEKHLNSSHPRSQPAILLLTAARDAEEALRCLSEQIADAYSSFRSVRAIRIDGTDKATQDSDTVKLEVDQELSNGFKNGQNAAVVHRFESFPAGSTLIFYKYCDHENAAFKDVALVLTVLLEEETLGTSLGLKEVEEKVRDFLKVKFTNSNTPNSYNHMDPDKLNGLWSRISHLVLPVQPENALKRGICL
The target of assay [10] is Alpha-bungarotoxin (Bungarus multicinctus) (UniProt P60615). Put plainly: compounds binding labelled alpha-BTX control protein – biochemical, small-molecule microarray, Alexa647 label, 635/667 nm fluorescence, artefact control for SMM control protein annotation, profiling panel (AID 1117). The settings on record: alpha-BTX-A647 binding fluorescence, higher = more signal.
Sequence of Alpha-bungarotoxin (Bungarus multicinctus) (P60615 whole entry, looked up): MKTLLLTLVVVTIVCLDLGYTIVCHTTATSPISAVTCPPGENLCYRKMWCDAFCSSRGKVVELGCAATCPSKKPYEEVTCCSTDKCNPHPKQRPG

A further assay has as its target Albumin (Bos taurus) (UniProt P02769). Put plainly: compounds binding labelled BSA control protein – biochemical, small-molecule microarray, Alexa647 label, 635/667 nm fluorescence, artefact control for SMM control protein annotation, profiling panel (AID 1118).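 Also: score merges 667 nm emission intensity and signal-to-noise per printed compound spot.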 The following applies: BSA-A647 binding, fluorescence 635 nm, higher = more signal.
Assay [11] is described as follows: probe aXIP binding to arrayed compounds – biochemical, NeuroSMM set, 635/667 nm fluorescence, primary screen (AID 1119).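 Also: probe is the protein aXip251-270 applied at 1 µg/mL to compound-printed slides; binding of probe to printed compounds measured as 667 nm fluorescence plus signal to noise.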 The following applies: small-molecule microarray, higher = more signal, called active from +8 up or from −8 down.
Assay [12] can be described thus: probe aNOTCH3 binding on compound microarray – biochemical, small-molecule microarray, 635/667 nm fluorescence, primary screen (AID 1120).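 Also: probe is a biotin-tagged antibody raised against NOTCH3 rather than NOTCH3 protein; score merges spot fluorescence near 667 nm with spot signal to noise.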 The following applies: higher = more signal.
Assay [13] can be described thus: probe aNOTCH2 binding on compound microarray – biochemical, small-molecule microarray, 635/667 nm fluorescence, primary screen (AID 1121).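 Also: score merges feature fluorescence read at 667 nm with its signal to noise.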 The following applies: higher = more signal.
Assay [14] concerns the target Carbonic anhydrase 2 (Homo sapiens) (UniProt P00918). In words: compounds binding carbonic anhydrase 2 – biochemical, small-molecule microarray, Alexa647-labelled CAII, profiling panel (AID 1122). The settings on record: CAII-A647 binding fluorescence, higher = more signal.
Assay [15] is described as follows: COS7 lysate on small-molecule microarray, probe aHis, 635 nm (AID 1123).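 Also: z-score combines 667nm fluorescence intensity with signal-to-noise per printed compound spot.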 The settings on record: COS7 cell lysate, fluorescence, higher = more signal.
Assay [16] is described as follows: probe aLAP1 signal on lysate-treated microarray – cell lysate, small-molecule microarray, COS7 lysate, primary screen (AID 1124).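 Also: lysate comes from COS7 cells expressing LAP1 and is applied at 0.3 µg/mL; score merges spot fluorescence near 667 nm with signal-to-noise over triplicate slides.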 The following applies: probe aLAP1, fluorescence, higher = more signal.
For a further assay, the system named is Sam68 (KHDRBS1). Put plainly: compounds binding KHDRBS1 protein – biochemical, small-molecule microarray, 635 nm fluorescence, primary screen (AID 1125).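 Also: score merges 667 nm channel intensity with signal to noise over triplicate slides.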 The settings on record: higher = more signal.
Assay [17] deals with Chordin-like protein 2 (CHRDL2). In words: compounds binding chordin-like 2 – biochemical, small-molecule microarray, 635 nm fluorescence, primary screen (AID 1126).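 Also: printed compound slides probed with Chrdl2 protein at 4 µg/mL for 1 h at 4 C; score merges 667 nm emission intensity with signal to noise over three replicate slides.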 The settings on record: fluorescence 635 nm, higher = more signal.
The target in assay [18] is Concanavalin-A (Canavalia ensiformis) (UniProt P02866). In words: compounds binding concanavalin A lectin – biochemical, small-molecule microarray, Alexa647 label, 635 nm, artefact control for SMM control protein annotation, primary screen (AID 1127).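 Also: z combines 667 nm emission intensity with signal-to-noise across three replicate slides.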 The settings on record: ConA-A647 binding fluorescence, higher = more signal.
Sequence of Concanavalin-A (Canavalia ensiformis) (P02866 whole entry, looked up): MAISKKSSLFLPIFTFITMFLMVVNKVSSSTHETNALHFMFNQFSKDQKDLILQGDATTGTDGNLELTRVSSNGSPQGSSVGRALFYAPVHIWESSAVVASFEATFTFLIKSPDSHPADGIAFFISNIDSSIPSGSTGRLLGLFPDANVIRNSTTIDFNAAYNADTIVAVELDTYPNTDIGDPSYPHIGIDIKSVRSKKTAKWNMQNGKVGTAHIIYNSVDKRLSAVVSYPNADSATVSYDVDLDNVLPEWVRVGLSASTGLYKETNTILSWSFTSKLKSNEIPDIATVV

Sequence of Left-right determination factor 2 (Homo sapiens) (O00292 whole entry, looked up): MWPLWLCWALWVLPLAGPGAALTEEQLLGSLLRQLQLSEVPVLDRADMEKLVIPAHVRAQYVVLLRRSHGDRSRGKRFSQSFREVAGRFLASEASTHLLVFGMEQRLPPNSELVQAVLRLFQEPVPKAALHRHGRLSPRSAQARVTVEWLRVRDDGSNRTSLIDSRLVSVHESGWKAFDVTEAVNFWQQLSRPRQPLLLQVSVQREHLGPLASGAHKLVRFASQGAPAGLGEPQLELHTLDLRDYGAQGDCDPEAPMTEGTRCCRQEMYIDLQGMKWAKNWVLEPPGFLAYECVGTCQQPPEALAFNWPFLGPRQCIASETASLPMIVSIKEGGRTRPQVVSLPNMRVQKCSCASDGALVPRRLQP
Sequence of Albumin (Bos taurus) (P02769 whole entry, looked up): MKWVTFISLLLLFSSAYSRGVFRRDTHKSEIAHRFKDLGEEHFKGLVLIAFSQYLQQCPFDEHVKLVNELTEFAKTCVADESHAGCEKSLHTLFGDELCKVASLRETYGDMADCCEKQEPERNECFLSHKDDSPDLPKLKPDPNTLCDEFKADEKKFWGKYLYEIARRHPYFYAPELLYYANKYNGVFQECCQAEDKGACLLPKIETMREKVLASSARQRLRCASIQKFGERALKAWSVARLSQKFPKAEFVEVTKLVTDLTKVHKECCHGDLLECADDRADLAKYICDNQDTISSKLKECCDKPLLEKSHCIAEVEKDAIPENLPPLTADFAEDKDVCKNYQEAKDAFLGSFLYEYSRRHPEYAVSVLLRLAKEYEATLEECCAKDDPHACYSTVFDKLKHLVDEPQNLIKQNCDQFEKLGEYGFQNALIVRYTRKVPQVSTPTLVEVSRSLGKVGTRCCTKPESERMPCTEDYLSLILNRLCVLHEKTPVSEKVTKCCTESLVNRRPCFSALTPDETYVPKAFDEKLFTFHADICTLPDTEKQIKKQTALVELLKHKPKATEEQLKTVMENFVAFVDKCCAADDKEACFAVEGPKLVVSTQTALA

With `O=C(CS)NCCCCCNC(=O)[C@@H]1C[C@@H]2C(=O)NCC(=O)N2[C@@H]1c1cccc(OCCO)c1`, the composite z-score in assay [1] is 0.275; in assay [3], 0.387; in assay [4], 0.129; in assay [5], -0.193; in assay [6], -0.16; in assay [7] it was -0.197. Also, the composite z-score in [8] is -0.137; in assay [9] it was 0.635; in assay [10] it was -0.315; with Albumin (Bos taurus), 0.57; in assay [12] it was -0.162; in assay [13], -0.125. In addition, the composite z-score in [14] was 0.179; in assay [15], 1.61; in assay [16], 0.783; with Sam68 (KHDRBS1), 0.459; in assay [17], 0.656; in [18], 0.324. Moreover, the z-score in assay [2] was -0.125. For the same molecule, the composite Z-score in [11] is 0.498 (inactive).
In the case of `CCCC[C@@H]1C[C@H]1[C@@H](NC(=O)c1cccnc1)c1ccc(Cl)cc1`, the composite z-score in assay [1] is -1.05; in assay [3] it was -2.99; in assay [4] it was 0.867; in [5] it was 1.69; in assay [6], -0.191; in assay [7], -0.509. Also, the composite z-score in assay [8] was 0.526; in assay [9], -0.553; in [10] it was -1.36; with Albumin (Bos taurus) it was -1.41; in [12], -0.429; in assay [13], -0.185. For the same molecule, the composite z-score in [14] was -0.404; in assay [15] it was 0.878; in assay [16], -0.271; with Sam68 (KHDRBS1) it was -1.27; in [17] it was -1.95; in assay [18], -2.03. The molecule also yielded a z-score in [2] of -2.14. In addition, in [11], the composite Z-score was -0.29 (inactive).
On to `CC[C@@H]1C=C(C(=O)O)[C@H](c2ccc(C)cc2)N1S(=O)(=O)c1ccc(C)cc1`, for which the composite z-score in assay [1] is 0.878; in assay [3], -0.925; in assay [4], 0.846; in [5], 0.515; in assay [6], -0.096; in [7] it was 0.0048. In addition, the composite z-score in [8] is -0.126; in assay [9], 0.24; in [10], 0.671; with Albumin (Bos taurus), 0.74; in assay [12] it was 0.0876; in [13], -0.101. For the same molecule, the composite z-score in assay [14] was 0.759; in assay [15] it was 0.969; in assay [16], 0.0014; in the assay with Sam68 (KHDRBS1) it was 1.19; in [17], -0.697; in assay [18], 0.759. In assay [2], this molecule registered a z-score of -0.315. Further, in assay [11], the composite Z-score is 0.827 (inactive).
Consider `CCOC(=O)C[C@H]1[C@H](OC(=O)c2ccc(C(=O)c3ccccc3)cc2)[C@@H](NC(=O)Cc2ccc(OC)cc2)c2cc(OCCCO)ccc2N1C(=O)c1ccc2ccccc2n1`, for which the composite z-score in [1] was 0.998; in [3], 0.816; in assay [4] it was 0.985; in assay [5] it was 0.336; in assay [6] it was -0.131; in assay [7], -0.0709. Also, the composite z-score is -0.526 in assay [8]; 0.566 in assay [9]; 0.738 in assay [10]; 0.701 with Albumin (Bos taurus); -0.0445 in assay [12]; -0.0868 in assay [13]. Also, the composite z-score in [14] is 0.151; in [15], 1.34; in assay [16] it was 0.493; in the assay on Sam68 (KHDRBS1) it was 1.09; in [17] it was -0.0473; in [18], 0.818. In [2], this molecule came in with a z-score of -0.873. Further, in assay [11], the composite Z-score is 0.0505 (inactive).
On to `OCCCC1=CC(C2CC2)N(Cc2cccc(OC(F)(F)F)c2)CC1` (stereo not given), for which the composite z-score in [1] is -0.928; in [3], -0.119; in [4], -0.968; in assay [5], 0.115; in assay [6] it was -0.178; in assay [7], -0.321. Also, the composite z-score in [8] was -0.641; in assay [9], 1; in [10], -0.478; with Albumin (Bos taurus), 0.485; in assay [12], -0.284; in assay [13], -0.177. Also, the composite z-score was 0.783 in assay [14]; 0.421 in assay [15]; 0.833 in [16]; -0.441 in the assay on Sam68 (KHDRBS1); -0.106 in assay [17]; -0.807 in assay [18]. The molecule further registered a z-score in [2] of -1.32. For the same molecule, the composite Z-score in [11] was 0.438 (inactive).
As to `O=C1[C@@]23C=C(Br)[C@H](C[C@@H]2COC3)[C@]12CO2`, the composite z-score in assay [1] is -2.09; in assay [3], -1.16; in assay [4], -1.01; in assay [5], -1.25; in assay [6], 0.0388; in assay [7], -0.234. In addition, the composite z-score in assay [8] is 0.0256; in assay [9], -0.0722; in assay [10], -1.5; with Albumin (Bos taurus), -0.742; in assay [12], -0.0187; in [13], -0.0176. In addition, the composite z-score in [14] is -0.762; in assay [15] it was 0.638; in assay [16], -0.447; in the assay on Sam68 (KHDRBS1), -2.61; in assay [17] it was -0.323; in assay [18], -1.79. In addition, in assay [2], the z-score was -1.96. Besides, the composite Z-score in assay [11] is -0.222 (inactive).
